Measurements published in PubChem BioAssay AID748 (Sanford-Burnham Center for Chemical Genomics, 2007).
The whole screen tested about 96,000 compounds, of which about 100 (0.1%) were called active.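 The calls were made as follows: active = displacement above 50% at 20 µM plus a fluorescence interference ratio under 1.5; inactive = the rest.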 Only a selection was taken, and actives are over-represented in it overall. Potency and affinity values are given separately.

Molecular target: Bcl-2-like protein 10 (Homo sapiens) (UniProt Q9HD36)
Test: Bcl-B/TR3 peptide binding disruption – biochemical, fluorescence polarization, FITC-TR3 peptide, selectivity assay for Bfl-1 inhibitor project, primary screen (AID 748);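 also: plate controls were wells without compound for no effect and wells lacking Bcl-B protein for full effect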
Conditions: FP displacement of FITC-TR3 peptide from Bcl-B; at 20 µM; stronger effect = higher value

| Structure (SMILES) | displacement |
| --- | --- |
| ClC1=CCC2CN(CCN3CCCCC3)CC2C1 (stereo not given) | 67.7% (active) |
| O=C1OCCN1P(=O)(c1ccccc1)c1ccccc1 | -1.2% (inactive) |
| O=c1cccc2n1CC1CC2CN(C(c2ccccc2)c2sc3ncnn3c2O)C1 (stereo not given) | -0.3% (inactive) |
| COc1ccc(C(=O)C2(C)N(O)C(C)C(c3cccs3)=[N+]2[O-])cc1 (stereo not given) | -5.6% (inactive) |
| CCC(=NCC1CCCO1)c1c(O)n(-c2ccc(Cl)cc2)c(=O)[nH]c1=O (stereo not given) | -1.5% (inactive) |
